# Experimental data reported in PubChem BioAssay AID493170 (National Center for Advancing Translational Sciences (NCATS), 2011).
# Inconclusive results are not listed. Entries that show only a call come without a potency. Active and inactive are the calls of the source. Calls come from the whole dose curve; as a rule, active = well fitted inhibition curve with a large enough effect; inconclusive = small, poorly fitted or top-dose-only effect, or effect the other way; inactive = flat fitted curve, though single readings scatter.
# Biological target: Ubiquitin carboxyl-terminal hydrolase 2 (Homo sapiens) (UniProt O75604)
# Assay: Ub-rhodamine 110 based assay for inhibitors Ubiquitin-specific Protease USP2a; note: nearly all actives have a fitted effect of over 50% in size
# Settings: USP2a Ub-rhodamine110 cleavage, fluorescence; series mostly up to 38.3 µM
# Method in brief: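 Kinetic fluorescence (485/531 nm) read each minute over 7 min after adding Ub-Rhod110 (150 nM final) to USP2a (5 nM final). The enzyme had 30 min RT exposure to compounds beforehand in Tris pH 8.0 buffer with CaCl2, CHAPS and beta-ME.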
# Potency is the fitted concentration of half-maximal effect.
# Ubiquitin carboxyl-terminal hydrolase 2 (Homo sapiens), sequence (O75604 whole entry, looked up): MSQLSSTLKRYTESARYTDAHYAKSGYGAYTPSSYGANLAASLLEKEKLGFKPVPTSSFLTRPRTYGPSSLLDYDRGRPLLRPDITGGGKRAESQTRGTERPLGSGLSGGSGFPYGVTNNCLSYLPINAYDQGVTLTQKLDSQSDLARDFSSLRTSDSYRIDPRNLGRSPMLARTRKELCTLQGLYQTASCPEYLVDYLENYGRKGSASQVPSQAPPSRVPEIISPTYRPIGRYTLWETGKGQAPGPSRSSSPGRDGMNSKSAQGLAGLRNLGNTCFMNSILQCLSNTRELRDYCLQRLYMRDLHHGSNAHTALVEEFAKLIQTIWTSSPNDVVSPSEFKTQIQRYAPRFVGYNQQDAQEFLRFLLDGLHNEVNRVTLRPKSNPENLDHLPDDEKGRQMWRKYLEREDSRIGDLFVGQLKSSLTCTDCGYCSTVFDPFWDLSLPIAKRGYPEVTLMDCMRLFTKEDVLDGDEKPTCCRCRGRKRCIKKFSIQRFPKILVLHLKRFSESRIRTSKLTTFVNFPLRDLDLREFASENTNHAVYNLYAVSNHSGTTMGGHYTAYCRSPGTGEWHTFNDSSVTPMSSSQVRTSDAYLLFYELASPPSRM
row,Structure (SMILES),Potency
1,O=C1c2ccccc2C(=O)N1CCC1=CCCCC1,inactive
2,O=C(NCCOC(=O)c1ccccc1C(=O)OCCNC(=O)c1cccnc1)c1cccnc1,inactive
3,CC(C)(C)C1CCC2(CC1)Nc1cccc3cccc(c13)N2,inactive
4,O=C(NC12CC3CC(CC(C3)C1)C2)C1=COCCO1,inactive
5,O=C(Cc1cc(=O)[nH]c(=O)[nH]1)NCC1CCCO1 (stereo not given),inactive
6,Nc1cc(=O)[nH]c(SCc2cccc(Cl)c2)n1,inactive
7,COC(=O)c1ccc(NC(=O)CSC2=Nc3ccccc3C3CC=NN23)cc1 (stereo not given),inactive
8,CCCCNc1nc2ccccc2nc1NS(=O)(=O)c1cccs1,inactive
9,CC(=O)OCC(=O)Nc1ccc(Cl)cc1Cl,inactive
10,C#CCOCCOCCOCCNc1nc(N2CCN(C(=O)CCCCCCCCCCNC(=O)[C@H]([C@@H](C)CC)n3cc(CCCCCN)nn3)CC2)nc(N2CCN(C(=O)CCCCCCCCCCNC(=O)[C@H]([C@@H](C)CC)n3cc(CCCCN=C(N)N)nn3)CC2)n1,12.6 µM (active)
11,COc1ccc(CCn2c(O)cc3nn(-c4nc5ccccc5s4)c(=O)c-3c2C)cc1,5.62 µM (active)
12,O=C(O)CC1(CC(=O)Nc2ccc3ccccc3c2)CCCCC1,inactive
13,COc1ccc(/C=C\C(=O)O[C@@H]2C(O)C(O[C@@H]3OC(C)[C@H](O[C@@H]4OCC(O[C@H]5O[C@H](CO)[C@@H](O)C(O)C5O)C(O)C4O)C(O)C3O)[C@H](OC(=O)[C@]34CCC(C)(C)C[C@@H]3C3=CCC5[C@@]6(C)CC(O)C(O[C@@H]7OC(CO)C(O)[C@H](O)[C@H]7O)[C@@](C)(C(=O)O)C6CC[C@@]5(C)[C@]3(CO)CC4)O[C@H]2C)cc1 (stereo not given in full),inactive
14,CNc1nc(OCCNC(=O)Nc2ccccc2)nc(N2CCOCC2)n1,inactive
15,CCN(CC)S(=O)(=O)c1ccc(Cl)c(NC(=O)COC(=O)c2c(C)noc2C)c1,inactive
16,Cc1cc(C(=O)OCC(=O)c2cccc([N+](=O)[O-])c2)c2cccc(C)c2n1,10 µM (active)
17,COc1cc(NC(=O)COC(=O)CSc2ccccc2F)c(C)cc1[N+](=O)[O-],inactive
18,Cc1ccc(SCc2cc(=O)c3c(=O)n(-c4ccccc4)[nH]c3[nH]2)cc1,inactive
19,CC(C)OCCCNC(=O)CN1C(=O)CC(C)(C)S(=O)(=O)c2ccccc21,inactive
20,CC1=CC(C)(C)N(C(=O)c2ccccc2)c2ccccc21,inactive

row,Structure (SMILES),Potency
1,CCn1c(COc2ccc(C)cc2)nnc1SCC(=O)Nc1ccc2c(c1)OCCO2,inactive
2,COc1ccc(NC(=S)NC(=O)/C=C/c2ccco2)cc1,inactive
3,O=C(NCC(c1cccnc1)N1CCN(c2ccc(F)cc2)CC1)OCc1ccccc1 (stereo not given),inactive
4,CCOc1cc(N2CCOCC2)c(OCC)cc1NC(=O)Cc1cn2ccsc2n1,inactive
5,CCn1c(SCC(=O)NCCc2ccccc2)nnc1-c1cccs1,inactive
6,CC(C)CCn1c(CN2CCN(C(=O)c3ccco3)CC2)nc2c1c(=O)n(C)c(=O)n2C,inactive
7,O=C(CSc1ccc2nnc(-c3cccc(F)c3)n2n1)N1CCCc2ccccc21,inactive
8,O=C(Nc1ccc(N2CCCC2)cc1)c1ccc(Br)cc1,8.91 µM (active)
9,CN1CCN(CCCCOc2ccc(F)cc2)CC1,inactive
10,CCc1cc2cccc(C)c2nc1SCC(=O)N1CCN(C(=O)c2ccco2)CC1,inactive
11,O=C(C1CCCN(S(=O)(=O)c2cccc3cccnc23)C1)N1CCN(c2ccccc2F)CC1 (stereo not given),inactive
12,N#CCc1ccc(NC(=O)/C=C/c2ccc([N+](=O)[O-])o2)cc1,10 µM (active)
13,CCOc1ccc(C=NNc2ccc(S(=O)(=O)Nc3ccccc3C(=O)O)cc2[N+](=O)[O-])cc1,2.82 µM (active)
14,CC(C)C(C(=O)O)N1C(=O)/C(=C/C=C/c2ccco2)SC1=S (stereo not given),5.01 µM (active)
15,C=CCn1c(O)c(C(CC)=NCCN2CCOCC2)c(=O)[nH]c1=O,inactive
16,O=C(CNC(=O)C1CCCCC1)NC1=NCCS1,inactive
17,Cc1c(NC(=O)C2CCCN(S(=O)(=O)c3cnc[nH]3)C2)c(=O)n(-c2ccccc2)n1C (stereo not given),inactive
18,NC(=O)c1ncc(C(F)(F)F)cc1Oc1cccc(F)c1,inactive
19,CCOc1ccc2[nH]c(=O)c(CN(Cc3cccs3)Cc3nnnn3C(C)(C)CC)cc2c1,inactive
20,O=C(c1ccccc1)N1CCN(C2C3CC4CC(C3)CC2C4)CC1 (stereo not given),inactive
